# Experimental data as given in PubChem BioAssay.
# “And” between values parts separate entries of the source, which are not always exact repeats. Equal entries are not always repeated. The source made the active and inactive calls. Unless noted, no stated cut-off is given here; in the data, active means inhibition above about 80%; inactive means the rest.
# What was measured:
# [1] = compounds altering viability of human ES cells (AID 493140; call rule not given here;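 further: cells exposed to compounds for four days before counting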); details: human embryonic stem cell survival screen; stronger effect = higher value
# [2] = P. berghei load reduction in hepatocytes – cell-based, HepG2, luciferase luminescence, HepG2 viability, primary screen (AID 624349; in the data active means parasite load remaining mostly below about 12%, no sharp cut-off; inactive means mostly above about 10%;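 further: 100% = mean of DMSO negative control wells on the same plate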); details: P. berghei liver stage in HepG2, luciferase luminescence, concentration not given here; parasite load remaining: stronger effect = lower value; viability: measured here: HepG2 viability without parasites
# [3] = viability loss with induced miR-34 in A549 – imaging, A549 dox-inducible miR-34, nuclei and caspase counts, primary screen (AID 1347080;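 active means compounds whose cell count with miR-34 switched on is under 0.7 times the count with it off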); details: A549 miR-34 inducible, Hoechst nuclei count, 48 h
# [4] = MELAS cybrid and Rieske KO viability enhancers – cell-based, MELAS cybrids, Rieske KO mouse fibroblasts, CellTiter-Glo, primary screen (AID 1508586;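 active means mean z-score across replicates of 1.96 or higher in either the MELAS or the Rieske mutant cell line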;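 further: z relative to plate mean and SD of compound and empty wells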); details: low glucose
# [5] = growth inhibition, single agent or in combination, cell-based, chromothripsis tumors, cisplatin or BGB combos (AID 1671449); details: LFS_MB_P medulloblastoma cells;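 further: cells exposed for 96 hours; 0% = vehicle DMSO and 100% = killing by high DMSO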
# [6] = growth inhibition, single agent and combos, cell-based, chromothripsis tumors, cisplatin or BGB combos (AID 1671450); details: HDN33 neuroblastoma cells, stronger effect = higher value;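 further: cells exposed to compound for four days; 0% = vehicle DMSO and 100% = cell killing by high DMSO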
# [7] = growth inhibition, single agents and combos, ICB984, cell-based, cisplatin or BGB combos, synergistic combos for chromothripsis tumors (AID 1671451; call rule not given here;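 further: cells exposed for 96 hours before readout; 0% = vehicle DMSO and 100% = killing by high DMSO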); details: ICB984 medulloblastoma cells, drug combinations, stronger effect = higher value
# [8] = growth inhibition, single agents and combos, LFS_MB_1R, cell-based, cisplatin or BGB combos, synergistic combos for chromothripsis tumors (AID 1671452); details: LFS_MB_1R medulloblastoma cells, stronger effect = higher value;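 further: cells exposed for 96 hours before readout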
# [9] = growth inhibition, single agents and combos, HTB85, cell-based, BGB or cisplatin IC20 combos, synergistic combos for chromothripsis tumors (AID 1671453); details: HTB85 osteosarcoma cells, drug combinations, stronger effect = higher value;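 further: cells exposed for 96 hours before readout; 0% = vehicle DMSO and 100% = high DMSO killing control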
# [10] = growth inhibition, single agents and combos, CRL2098, cell-based, BGB or cisplatin IC20 combos, synergistic combos for chromothripsis tumors (AID 1671454); details: CRL2098 osteosarcoma cells, drug combinations, stronger effect = higher value;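 further: cells exposed for 96 h before readout; 0% = vehicle DMSO and 100% = killing by high DMSO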
# [11] = growth inhibition, single agents and combos, HD-MB03, cell-based, BGB or cisplatin IC20 combos, synergistic combos for chromothripsis tumors (AID 1671455; in the data active means inhibition above about 83%;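 further: 0% = vehicle DMSO and 100% = high DMSO as cytotoxic control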); details: HD-MB03 medulloblastoma cells, stronger effect = higher value
# [12] = growth inhibition, single agents and combos, UWB1.289, cell-based, BGB or cisplatin combos, synergistic combos for chromothripsis tumors (AID 1671456); details: UWB1.289 ovarian carcinoma cells, stronger effect = higher value;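 further: cells exposed to compound for four days; 0% = vehicle DMSO and 100% = killing by high DMSO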
# [13] = growth inhibition, single agents and combos, LFS_MB_2R, cell-based, cisplatin combos, synergistic combos for chromothripsis tumors (AID 1671457); details: LFS_MB_2R medulloblastoma cells, stronger effect = higher value;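 further: cells exposed to compound for four days before readout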
# [14] = growth inhibition, MDA-MB-436, cell-based, BGB or cisplatin combos, synergistic combos for chromothripsis tumors (AID 1671458; call rule not given here;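 further: cells exposed for 96 hours; 0% = vehicle DMSO and 100% = killing by high DMSO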); details: MDA-MB-436 breast carcinoma growth inhibition, drug combinations, stronger effect = higher value
# [15] = UWB1.289_BRCA1 ovarian cancer growth, cell-based, BGB or cisplatin combinations (AID 1671459); details: UWB1.289 BRCA1 ovarian carcinoma, drug combinations, stronger effect = higher value
# [16] = drug combination toxicity in non-malignant astrocytes – cell-based, BGB or cisplatin IC20 combos, cytotoxicity control for chromothriptic childhood tumor combination screen (AID 1671460); details: Human astrocytes, viability inhibition, drug combinations, at 0.5 µM, stronger effect = higher value;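 further: cells exposed to compounds for 96 hours before viability readout; 0% = vehicle and 100% = killing control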
# [17] = BT084 cell growth, single and combined drugs, ICGC_MB145, cisplatin and BGB IC40 combos (AID 1671461); details: BT084 medulloblastoma cells, drug combinations, stronger effect = higher value;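 further: cells exposed to drugs for 96 hours; 0% = vehicle DMSO and 100% = high DMSO full killing control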
# [18] = RCMB18 cell growth, single agent and combined, cisplatin and BGB IC40 combos (AID 1671462); details: RCMB18 medulloblastoma cells, stronger effect = higher value;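 further: cells exposed to compound for four days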
# [19] = CRL1545 cell growth, single agent and combined, cisplatin and BGB IC20 combos (AID 1671464); details: CRL1545 osteosarcoma cells, stronger effect = higher value;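 further: cells exposed to compound for 96 hours before readout; 0% = vehicle DMSO and 100% = high DMSO killing control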
# [20] = stronger effect = lower value, cell number ratio, induced over uninduced
# [21] = measured here: relative caspase fold change +Dox/-Dox
# [22] = measured here: total cells with miR-34 induction, stronger effect = lower value
# [23] = measured here: total cells without miR-34 induction
# [24] = MELAS cybrid survival, CellTiter-Glo 48 h, stronger effect = higher value
# [25] = Rieske KO mouse fibroblast survival, CellTiter-Glo 72 h
# [26] = measured here: combination with BGB IC40, at 0.05 µM
# [27] = measured here: with BGB IC20 combination, at 0.5 µM
# [28] = measured here: with cisplatin IC20 combination, at 0.5 µM
# [29] = measured here: combination with cisplatin, at 0.5 µM
# [30] = measured here: combination with cisplatin, at 5 µM
smiles,measurement,setting,value
CNc1ncnc2c1ncn2[C@@H]1O[C@H](CO)[C@@H](O)[C@H]1O,survival,[1],5.42 (inactive)
same,parasite load remaining,[2],23.9% (inactive) and 70.7% (inactive)
same,viability,[2],132% and 78.2%
same,fold change,[3]; [20],0.829 (inactive)
same,fold change,[3]; [21],1.48
same,cell count,[3]; [22],7800
same,cell count,[3]; [23],9420
same,z-score,[4]; [24],0.118 (inactive)
same,z-score,[4]; [25],-0.237
Nc1ncn(C2OC(CO)C(O)C2O)c(=O)n1 (stereo not drawn),fold change,[3]; [20],0.707 (inactive)
same,fold change,[3]; [21],0.203
same,cell count,[3]; [22],2140
same,cell count,[3]; [23],3020
same,z-score,[4]; [24],-0.256 (inactive)
same,z-score,[4]; [25],0.025
same,inhibition,"[5]; at 0.5 µM, stronger effect = higher value",-5.82% (inactive)
same,inhibition,"[5]; measured here: combination with BGB IC20, at 0.005 µM",12.2%
same,inhibition,"[5]; measured here: combination with BGB IC40, at 0.005 µM",6.88%
same,inhibition,[5]; [26],-0.515%
same,inhibition,"[5]; measured here: combination with cisplatin, at 0.5 µM, stronger effect = higher value",-8.35%
same,inhibition,"[5]; measured here: combination with cisplatin, at 5 µM, stronger effect = higher value",15.6%
same,inhibition,"[6]; BGB combo, at 5 µM",35.3%
same,inhibition,[6]; at 0.5 µM,3.8% (inactive)
same,inhibition,"[6]; cisplatin combo, at 5 µM",38.5%
same,inhibition,[6]; [27],-3.13%
same,inhibition,[6]; [28],6.68%
same,inhibition,"[6]; single agent, at 5 µM",47.8%
same,inhibition,"[7]; BGB IC20 combo, at 0.005 µM",3.99%
same,inhibition,"[7]; BGB IC40 combo, at 0.005 µM",-4.47%
same,inhibition,"[7]; BGB IC40 combo, at 0.05 µM",64.1%
same,inhibition,[7]; at 0.5 µM,-14.1% (inactive)
same,inhibition,"[7]; cisplatin combo, at 0.05 µM",62.8%
same,inhibition,"[7]; cisplatin combo, at 0.5 µM",-8.65%
same,inhibition,"[7]; cisplatin combo, at 5 µM",-9.29%
same,inhibition,"[7]; measured here: 5 uM single agent, at 5 µM",-4.38%
same,inhibition,[8]; at 0.5 µM,1.69% (inactive)
same,inhibition,[8]; [26],-18.7%
same,inhibition,[8]; [29],-16%
same,inhibition,[8]; [30],-12%
same,inhibition,[9]; at 0.5 µM,-6.96% (inactive)
same,inhibition,"[9]; measured here: with BGB IC20, at 0.5 µM",-12.6%
same,inhibition,"[9]; measured here: with BGB IC20, at 5 µM",18.2%
same,inhibition,"[9]; measured here: with cisplatin IC20, at 0.5 µM",-13.1%
same,inhibition,"[9]; measured here: with cisplatin IC20, at 5 µM",4.48%
same,inhibition,"[9]; single agent, at 5 µM",30.1%
same,inhibition,[10]; at 0.5 µM,-21% (inactive)
same,inhibition,"[10]; measured here: combination with BGB at IC20, at 0.5 µM",-8.95%
same,inhibition,"[10]; measured here: combination with cisplatin at IC20, at 0.5 µM",-58.6%
same,inhibition,[11]; at 0.5 µM,2.06% (inactive)
same,inhibition,"[11]; measured here: combo with BGB at IC20, at 0.5 µM",4.05%
same,inhibition,"[11]; measured here: combo with cisplatin at IC20, at 0.5 µM",0.735%
same,inhibition,[12]; at 0.5 µM,18.4% (inactive)
same,inhibition,"[12]; measured here: inhibition with BGB combination, at 0.05 µM",8.02%
same,inhibition,"[12]; measured here: inhibition with cisplatin combination, at 0.05 µM",-5.92%
same,inhibition,[13]; at 0.5 µM,-0.31% (inactive)
same,inhibition,[13]; [29],-2.9%
same,inhibition,[13]; [30],21.8%
same,inhibition,[14]; at 0.5 µM,12.3% (inactive)
same,inhibition,"[14]; measured here: BGB combination, at 0.5 µM",18%
same,inhibition,"[14]; measured here: BGB combination, at 5 µM",23.9%
same,inhibition,"[14]; measured here: cisplatin combination, at 0.5 µM",0.452%
same,inhibition,"[14]; measured here: cisplatin combination, at 5 µM",23.8%
same,inhibition,"[15]; BGB combination, concentration series, at 5 µM",63.4%
same,inhibition,[15]; at 0.5 µM,20.7% (inactive)
same,inhibition,"[15]; cisplatin combination, concentration series, at 5 µM",51%
same,inhibition,[16],13.2% (inactive)
same,inhibition,[16]; measured here: combo with BGB IC20,17.7%
same,inhibition,[16]; measured here: combo with cisplatin IC20,11.2%
same,inhibition,[17]; at 0.5 µM,10.9% (inactive)
same,inhibition,"[17]; cisplatin combination, at 0.5 µM",-8.96%
same,inhibition,"[17]; cisplatin combination, at 5 µM",53.9%
same,inhibition,"[17]; measured here: BGB IC40 combination 0.05 uM, at 0.05 µM",30.7%
same,inhibition,"[17]; single agent, at 5 µM",8.5%
same,inhibition,[18]; at 0.5 µM,6.45% (inactive)
same,inhibition,"[18]; cisplatin combo, at 5 µM",53.3%
same,inhibition,"[18]; measured here: BGB IC40 combination, at 0.05 µM",-6.06%
same,inhibition,[18]; [29],6.83%
same,inhibition,"[18]; single agent, at 5 µM",41.5%
same,inhibition,[19]; at 0.5 µM,0.69% (inactive)
same,inhibition,[19]; [27],16.1%
same,inhibition,[19]; [28],-8.76%
same,inhibition,"[19]; single agent, at 0.05 µM",-10.6%
same,inhibition,"[19]; single agent, at 5 µM",9.69%
